58 compounds from PubChem BioAssay AID540364 (The Scripps Research Institute Molecular Screening Center, 2011) can be followed below.

Molecules are shown by their SMILES. In all, about 360,000 compounds went through this assay and about 2,000 (0.56%) were called active.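 The calls were made as follows: active = activation above the average of all compounds screened plus 3 SD, cutoff fixed separately per campaign (cut at about 7.5% in these data); inactive = the rest.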 The sample as a whole holds a higher share of actives than the screen did.

The nature of the assay: FXN promoter activators, primary screen, cell-based, luciferase luminescence, HEK293 lucGAA850 (AID 540364).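 Also: 0% = DMSO wells and 100% = 10 µM SAHA wells.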 Particulars: HEK293 lucGAA850 FXN promoter luciferase reporter, 24 h; at 6 µM; stronger effect = higher value; percent of 10 µM SAHA response. For orientation: A reporter such as luciferase makes a cellular process visible.
In the case of `CCC1(CC)C(=O)C2=C3C1[C@H](C(=O)OC)C=C(C(=O)OC)C[C@H]3[C@H]1C(=O)N(Cc3ccccc3)C(=O)[C@H]1[C@H]2C` (stereo partly drawn), the activation is -4.42% (inactive). In the case of `O=C(NCc1ccco1)/C(=C/c1ccco1)NC(=O)c1ccccc1`, the activation is 1.61% (inactive). Consider `Cc1ccc(CNC(=O)Nc2nnc([C@H]3C[C@H](O)[C@@H](CO)O3)s2)cc1`, for which the activation is 0.3% (inactive). As for `O=C(NC1CCCC1)C(c1ccco1)N(C(=O)c1csnn1)c1ccccc1` (stereo not drawn), the activation is 0.36% (inactive). Consider `CN1C(=O)/C(=N/OC(=O)c2ccccc2Br)c2ccccc21`, for which the activation was 2.92% (inactive).

Turning to `COc1ccc2[nH]c3nc(SCC(=O)NC4CC4)nnc3c2c1`, the activation was 0.57% (inactive). For `CCc1ccc2nc3sc(C(=O)Nc4nnc(CC)s4)c(N)c3cc2c1`, the activation is 3.44% (inactive). For `COc1cc(Cn2c3ccc(NC(=O)CC(C)c4ccccc4)cc3c(=O)n2C)ccc1F` (stereo not drawn), the activation is -0.13% (inactive).

Turning to `CCOC(=O)C1=C(O)/C(=C/c2ccc(OCC(=O)Nc3ccc(C)cc3)cc2)N=C1C`, the activation is -1.6% (inactive). As to `COc1ccc(S(=O)(=O)N(C)C)cc1NC(=O)CSc1ncccn1`, the activation is 2.15% (inactive).

Take `CCOC(=O)c1nn(-c2cccc(C)c2)cc1C(=O)c1ccccc1`: the activation is 6.71% (inactive).

Consider `CC(=O)N1CC2(C)CN(C(C)=O)CC(C)(C1)C2=O`, for which the activation is 1.87% (inactive). `CS(=O)(=O)c1ccc2nnn(OCC(=O)Nc3cccc(C#N)c3)c2c1`: the activation was -0.17% (inactive). As to `Cc1ccc(C(=O)NNC(=O)c2cc3cc4ccccc4nc3s2)cc1`, the activation was -0.4% (inactive). For `CCCC1NC(=O)NC(C)=C1C(=O)OCC` (stereo not drawn), the activation was 0.3% (inactive).

`Cc1ccn2c(-c3csc(Nc4ccc(C(=O)O)cc4)n3)c(C)nc2c1`: the activation was 1.81% (inactive). The same measure for `COc1ccc(CN2[C@@H](CC(=O)O)c3cc(F)ccc3S2(=O)=O)cc1`: 1.09% (inactive); for `COc1ccc(N(CCC#N)S(=O)(=O)c2ccc(Cl)cc2)cc1`: 9.52% (active). Consider `CC1(Oc2ccccc2-c2ccno2)CCN(Cc2ccc(-c3ccccc3)o2)C1` (stereo not drawn), for which the activation is 1.3% (inactive).

On to `Cc1cc(=O)oc(C)c1C(=O)NCc1ccc(F)cc1`, for which the activation was 14% (active).

For the compound `CCN(C[C@H]1N[C@@](CC)(C(=O)OC)[C@H]2C(=O)N(Cc3ccccc3)C(=O)[C@@H]12)S(=O)(=O)c1ccccc1`, the activation is 3.23% (inactive). As to `CC(C)(C)NC(=O)C(c1ccco1)N(Cc1ccc2c(c1)OCO2)C(=O)Cn1nnc2ccccc21` (stereo not drawn), the activation was -3.64% (inactive). For `COc1ccc(/C=C/C(=O)Nc2ccc(C)cc2)cc1S(=O)(=O)N1CCOCC1`, the activation is -0.63% (inactive). `Cc1cc(-c2n[nH]c(=S)n2/N=C/C(Br)=C/c2ccccc2)n[nH]1`: the activation was -0.09% (inactive). In the case of `CCCCc1ccc(S(=O)(=O)NC(=O)C2(C)CCN2C(=O)c2c(C)noc2C)cc1` (stereo not drawn), the activation was 1.5% (inactive). On to `O=C(COc1ccc(Cl)cc1)NCCS(=O)(=O)N1CCN(c2ccc(F)cc2)CC1`, for which the activation is -2.02% (inactive). Regarding `O=C1[C@H]2[C@@H](c3ccc(F)cc3)N3C(=O)N(c4ccc(C(F)(F)F)cc4)C(=O)[C@@]3(Cc3ccccc3)[C@H]2C(=O)N1C1CCCCC1`, the activation is 7.65% (active). The same measure for `COc1ccc(/C=C/C(=O)c2c(O)cc(OC)cc2OC)cc1`: 1.23% (inactive); for `COC(=O)CNC(=O)c1ccccc1[N+](=O)[O-]`: 1.03% (inactive). `CCC1C(=O)c2ccccc2N(C)C1=O` (stereo not drawn): the activation is 0.11% (inactive). As for `O=C(NCc1ccco1)c1ccc(Cn2c(=O)c3sccc3n(Cc3ccc(F)cc3)c2=O)cc1`, the activation was 15.4% (active). On to `O=C(COc1ccc(Cl)cc1Cl)NCCCNC(=O)c1cnccn1`, for which the activation is 7.84% (active).

On to `CC1CN(Cc2ccco2)C(=S)N(c2ccccc2)C1=O` (stereo not drawn), for which the activation was 2.7% (inactive).

For `Cc1cccc(C(=O)Nc2nnc(S(=O)(=O)N3CCCCCC3)s2)c1`, the activation was -0.31% (inactive). With `COc1ccc(-n2cc(-c3ccccc3)c3c(=S)nc[nH]c32)cc1`, the activation is 8.54% (active).

Turning to `Cc1cnc(C(=O)OCc2c(C)cc(C(C)(C)C)cc2C)cn1`, the activation is 1.56% (inactive). As for `Cc1c(Br)c([N+](=O)[O-])nn1C(C)C(=O)Nc1nccs1` (stereo not drawn), the activation is 1.64% (inactive).

For `COc1ccccc1C1=Nc2cccc3cccc(c23)N1`, the activation was 11.7% (active). `Fc1ccc(CNc2nc3ccccc3n3nnnc23)cc1`: the activation was 4.29% (inactive). Regarding `Cc1cc(C)n2nc(CNS(=O)(=O)c3c(F)c(F)c(F)c(F)c3F)nc2n1`, the activation is 8.27% (active). The same measure for `COc1ccccc1-c1nc(C(F)(F)F)c(OC)o1`: 0.69% (inactive). Regarding `Cc1noc(C)c1NC(=O)Nc1ccc2c(c1)C(=O)N([C@H](C)CO)C[C@H](C)[C@@H](CN(C)S(=O)(=O)c1cn(C)cn1)O2`, the activation was 0.14% (inactive). The same measure for `Cc1c(-c2ccccc2)nc(N)c(C#N)c1-c1cccs1`: 8.43% (active). For the compound `O=C1CC(c2c(F)cccc2Cl)C(n2cncn2)C(O)=C1C1NCCc2ccccc21` (stereo not drawn), the activation was -1.97% (inactive).

Consider `COc1ccc(-c2nnc(SCC(=O)c3cccs3)o2)c(OC)c1`, for which the activation was 7.8% (active). Consider `O=c1oc2ccccc2cc1-c1csc(Nc2ccc(O)cc2)n1`, for which the activation was 22.5% (active). As to `CCCN=C1N(C)C[C@@H]2[C@@H]3C(=O)N(Cc4ccccc4)C(=O)[C@@H]3[C@](C)(C(=O)OC)N12`, the activation was -0.73% (inactive). For `CCc1c(N=O)c(-c2ccccc2)n(O)[n+]1[O-]`, the activation was 3.14% (inactive). For the compound `CC1(C(=O)NCc2cccc3ccccc23)CCN1Cc1ccc(-c2ccccc2)o1` (stereo not drawn), the activation is 10% (active).

In the case of `O=C1N=C(N2CCc3ccccc3C2)S/C1=C\c1ccc(O)cc1`, the activation was -0.01% (inactive).

With `CCN(CC)CCNS(=O)(=O)c1ccc(/C=C/C(=O)O)cc1`, the activation was 3.64% (inactive).

With `COc1ccc(-c2nnc(NC(=O)CS(=O)(=O)c3ccc(Cl)cc3)o2)c(OC)c1`, the activation was 2.95% (inactive). With `Cc1ccc(Sc2cc(C(=O)c3ccccc3C(=O)O)ccc2[N+](=O)[O-])cc1`, the activation is 0.3% (inactive). Regarding `CCOc1ccc2[nH]c(=O)c(CN(Cc3nnnn3CCc3ccccc3)CC3CCCO3)cc2c1` (stereo not drawn), the activation is 1.4% (inactive).

Regarding `Cc1ccc(-c2nc3ccccc3[nH]c2=O)cc1`, the activation was 8.59% (active). On to `Cc1ccc(-c2c3c(=O)n(C)c(=O)n(C)c3cn2-c2ccccc2O)cc1`, for which the activation was -0.62% (inactive).

Turning to `COc1cc(OC)cc(-c2c(-c3cccs3)c3cc(-c4ccc(OC)cc4F)ccc3n2C)c1`, the activation is 0.9% (inactive). Take `CCCCc1nc2c(=O)[nH]c3ccccc3c2o1`: the activation is 3.48% (inactive).
